Structures can show the parent of a compound that is named as a salt. ± gives the standard deviation.
Key:
[1] = system: Jurkat; test: mean cell size (FSC-A) relative to DMSO control (fraction of control); higher = larger cells; details: 48 h
Method in brief: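 Jurkat cells at 600 cells/µl were incubated for 1 h and then treated for 48h with the Enzo Screen-Well FDA Approved Drug Library v2.0 at 25µM, with DMSO at 0.9% (v/v) final. Compounds that reduced counts below 20% of controls were retested in 10-fold dilutions down to 25nM. Cell count and mean cell size, taken as forward scatter area, were measured by flow cytometry relative to solvent-only controls. Each plate carried 6-12 controls, and values are means of 3 biological replicates.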

[2] = system: Jurkat; test: cell count relative to DMSO control (fraction of control); higher = more cells (less growth inhibition); details: 48 h

SMILES	mean cell size [1]	cell count [2]
CC(C)(C)NCC(O)c1cc(O)cc(O)c1 (stereo unspecified) [Terbutaline Hemisulfate] (concentration: 25 µM)	0.92 ± 0.066	0.503 ± 0.057
O=C1Cc2cc(CCN3CCN(c4nsc5ccccc45)CC3)c(Cl)cc2N1 [Ziprasidone] (concentration: 25 µM)	0.98 ± 0.062	0.838 ± 0.098
Cc1c(OCC(F)(F)F)ccnc1C[S+]([O-])c1nc2ccccc2[nH]1 (stereo unspecified) [Lansoprazole] (concentration: 25 µM)	0.927 ± 0.027	0.617 ± 0.01
NCCC(O)(P(=O)(O)O)P(=O)(O)O [Pamidronate Disodium  Pentahydrate (Pamidronic Acid)] (concentration: 25 µM)	0.967 ± 0.034	0.822 ± 0.023
CO/N=C(\C(=O)N[C@@H]1C(=O)N2C(C(=O)O)=C(CSc3nc(=O)c(=O)[nH]n3C)CS[C@H]12)c1csc(N)n1 [Ceftriaxone·Na] (concentration: 25 µM)	0.969 ± 0.028	1.06 ± 0.073
COc1cc([C@@H]2c3cc4c(cc3[C@@H](O[C@@H]3O[C@@H]5CO[C@@H](c6cccs6)O[C@H]5[C@H](O)[C@H]3O)[C@H]3COC(=O)[C@H]23)OCO4)cc(OC)c1O [Teniposide] (concentration: 25 nM)	1.25 ± 0.033	0.478 ± 0.044
NS(=O)(=O)c1cc2c(cc1Cl)NCNS2(=O)=O [Hydrochlorothiazide] (concentration: 25 µM)	0.901 ± 0.044	0.411 ± 0.088
Cc1cccc(CN2CCN(C(c3ccccc3)c3ccc(Cl)cc3)CC2)c1 (stereo unspecified) [Meclizine Dihydrochloride] (concentration: 25 µM)	0.965 ± 0.024	0.703 ± 0.088
